Assay results taken from PubChem BioAssay.
Where a SMILES comes first, the peptide text is derived from it. The star is where a group is joined. Boc = CC(C)(C)OC(=O)*

Tests used:
[1] = test system: Botulinum neurotoxin type F light chain protease (Clostridium botulinum); experiment: Botulinum neurotoxin type F light chain protease inhibition, multiplex microsphere flow cytometry, validation set (AID 588459); conditions: multiplex microsphere protease substrate cleavage assay, at 10 µM, stronger effect = higher value
[2] = target: Botulinum neurotoxin type A (Clostridium botulinum) (UniProt P0DPI0); experiment: BoNT/A light chain protease inhibitors, biochemical, multiplex microsphere flow cytometry, validation set (AID 588460); conditions: at 10 µM, stronger effect = higher value
[3] = target: Lethal factor (Bacillus anthracis) (UniProt P15917); experiment: Lethal factor protease inhibitors, Bacillus anthracis, multiplex microsphere cleavage assay, validation set (AID 588461); conditions: flow cytometry, at 10 µM, stronger effect = higher value

Measured: inhibition

COCCCN1C(=O)/C(=C\c2cccs2)C(C(=O)OC)=C1C
inactive: [1] -1.3% | [2] -0.8% | [3] 3.3%

COc1ccc2[nH]c(CN3CCN(CC(C)C)C(CCO)C3)c(C)c2c1 (stereo not given)
inactive: [1] 2.4% | [2] 1.6% | [3] 3.1%

O=C(/C=C/c1ccc(F)cc1)NC(=S)N1CCCCC1c1cccnc1 (stereo not given)
inactive: [1] 1% | [2] -0.6% | [3] -0.1%

COc1ccccc1N=CC1=C(O)CC(c2ccccc2)CC1=O (stereo not given)
inactive: [1] 0.8% | [2] 2.2% | [3] -5%

Cc1cccc(-n2c(Cc3ccccc3)n[nH]c2=S)c1
inactive: [1] -1.9% | [2] -0.5% | [3] -2.9%

COc1ccccc1C(=O)c1cc2ccc(O)cc2oc1=O
inactive: [1] -0.4% | [2] 0.1% | [3] 2.7%

Cn1c(=O)oc2cc(S(=O)(=O)N3CCc4ccccc4C3)ccc21
inactive: [1] -0.9% | [2] -3% | [3] -3.5%

Cc1nc2ccccc2c(=O)n1N
inactive: [1] 4.9% | [2] 0.7% | [3] -5.7%

COC(=O)CN1CC(=O)N(c2ccccc2)C1=S
inactive: [1] -0.8% | [2] 0% | [3] -1%

Cc1cc(=O)oc2cc(OC(C)C(=O)NCC3CCCO3)ccc12 (stereo not given)
inactive: [1] 3% | [2] 0.9% | [3] -4.8%

Nc1ccc2nc(Cc3ccccc3)[nH]c2c1
inactive: [1] -12.8% | [2] -5.2% | [3] -74.5%

COc1ccc(/C=C/C(=O)Nc2ccccc2C(=O)O)cc1OC
inactive: [1] 2.5% | [2] -0.9% | [3] -6%

COc1ccc2cc[nH]c2c1
inactive: [1] -1.5% | [2] -0.4% | [3] 2.8%

Clc1ccc(OCCCN2CCCCC2)c(Br)c1
inactive: [1] 1.8% | [2] 0.2% | [3] -3.7%

CCCCCCC(=O)N(O)C1CC(=O)N(Cc2ccccc2)C1=O (stereo not given)
inactive: [1] 0.4% | [2] -0.7% | [3] 3.7%

Cc1ccc(C(=O)Nc2ccccc2C(=O)NC(C(=O)O)C(C)C)cc1 (stereo not given)
inactive: [1] 4.4% | [2] 0.5% | [3] -2%

Cc1nnc(SCC(=O)N2CCCC(C(=O)c3ccc(Cl)cc3)C2)o1 (stereo not given)
inactive: [1] 2.8% | [2] 0.9% | [3] -6.4%

Cc1ccc(Nc2ncccc2C(=O)O)cc1C
inactive: [1] 0.8% | [2] -0.2% | [3] -6.3%

COc1ccc(C=O)c(OC)c1
inactive: [1] -0.3% | [2] -0.5% | [3] 0.2%

COc1cc(NC(=O)N[C@@H](Cc2ccccc2)C(=O)O)cc(OC)c1
inactive: [1] 1.2% | [2] 0.4% | [3] -2.8%

COc1cc2[nH]c3c(=O)n(CCN4CCOCC4)cnc3c2cc1OC
inactive: [1] 0.3% | [2] 0.1% | [3] 1%

Cc1cn([C@H]2C=C[C@@H](CO)O2)c(=O)[nH]c1=O
inactive: [1] -1.8% | [2] -2.2% | [3] -0.8%

COc1ccc(-c2[nH]ncc2CN(CCO)Cc2cccs2)c(F)c1
inactive: [1] -1.2% | [2] 0.8% | [3] 5.8%

CSCC[C@H](NC(=O)Nc1ccc(C)cc1C)C(=O)O
inactive: [1] -2.1% | [2] 1.4% | [3] 0.5%

CC(=O)NC1C(OCCOc2ccc(Cl)cc2Cl)OC(COC(C)=O)C(OC(C)=O)C1OC(C)=O (stereo not given)
inactive: [1] -1.5% | [2] -0.3% | [3] -0.7%

Cn1nnnc1SCC1=C(C(=O)O)N2C(=O)[C@@H](NC(=O)[C@H](O)c3ccccc3)[C@H]2SC1
inactive: [1] 1% | [2] 0.9% | [3] 1.9%

COc1ccc(NC(=O)CC2C(=O)N(C)C(=S)N2Cc2ccncc2)cc1 (stereo not given)
inactive: [1] -2.7% | [2] -1.6% | [3] -9.6%

O=S(=O)(CCc1nc2ccccc2[nH]1)c1ccc(Cl)cc1
inactive: [1] 3% | [2] -0.3% | [3] 3.5%

CC12CN3CC(C)(CN(C1)C3c1ccc(Cl)cc1Cl)C2=O (stereo not given)
inactive: [1] -0.6% | [2] 0.5% | [3] 0.1%

C[C@@H]1C[C@H]2[C@@H]3CCC4=CC(=O)C=C[C@]4(C)[C@@]3(F)[C@@H](O)C[C@]2(C)[C@H]1C(=O)CO
inactive: [1] 0.3% | [2] -1.7% | [3] 7.4%

Nc1ccc(N)c(C(=O)O)c1
inactive: [1] -6.1% | [2] -14% | [3] -7.2%

CSCCC(NC(C)=O)C(=O)Oc1ccc2c3c(c(=O)oc2c1)CCCC3 (stereo not given)
inactive: [1] -3.3% | [2] -1.8% | [3] -1.8%

CC(C)(C)C(=O)NCCCNc1ccc([N+](=O)[O-])cc1
inactive: [1] -0.6% | [2] -0.3% | [3] 3.3%

COc1ccc(OC(C)C(=O)Nc2ccc([N+](=O)[O-])cc2)cc1 (stereo not given)
inactive: [1] 4% | [2] 1.9% | [3] -0.5%

COc1ccc(OC(C)C(=O)Nc2ccccc2F)cc1 (stereo not given)
inactive: [1] 0.8% | [2] -0.2% | [3] 1.9%

N=c1ccn(CC(=O)NC(N)=O)c2ccccc12
inactive: [1] 3.3% | [2] 1.6% | [3] 3.1%

O=C(NCCc1nc2ccccc2[nH]1)c1cccc(Br)c1
inactive: [1] -3.2% | [2] -1.3% | [3] -7.9%

CC1Cc2ccccc2N1NC(=O)c1ccc(Cl)c(S(N)(=O)=O)c1 (stereo not given)
inactive: [1] 1.4% | [2] 0.7% | [3] -0.2%

COc1ccc(C2CC(c3c(O)cc(C)oc3=O)=NCCS2)c(OC)c1 (stereo not given)
inactive: [1] 4.5% | [2] 2% | [3] 4.3%

COc1ccc(C2NCCC3(O)CCCCC23)c(OC)c1OC (stereo not given)
inactive: [1] 4.3% | [2] -0.3% | [3] 4.4%

CC(C)(Sc1cc(C(C)(C)C)c(O)c(C(C)(C)C)c1)Sc1cc(C(C)(C)C)c(O)c(C(C)(C)C)c1
inactive: [1] 0% | [2] -2.2% | [3] -7.4%

O=C(Cc1ccccc1)NNC(=O)Cc1ccccc1
inactive: [1] 0.3% | [2] 1.7% | [3] -1.2%

COc1ccc(C(=O)NCc2cccnc2)cc1
inactive: [1] -1.8% | [2] 0% | [3] -4.9%

O=c1c2[nH]c3ccccc3c2ncn1CCC1=CCCCC1
inactive: [1] 4.3% | [2] 0.9% | [3] -3.1%

CCc1cc2c(=O)c(-c3nc(C)cs3)coc2cc1OC(C)C(=O)NCCO (stereo not given)
inactive: [1] -3.3% | [2] -0.8% | [3] -2.1%

COc1ccc2c(=O)c(-c3cnn(-c4ccccc4)c3)c(C)oc2c1
inactive: [1] -2.2% | [2] 0.9% | [3] 1.4%

O=C(Nc1ccccc1)OCC1CCCN2CCCCC12 (stereo not given)
inactive: [1] 0.6% | [2] 0.3% | [3] 2.5%

CC1(C)CC(CC(=O)O)(c2ccc(Cl)cc2)CCO1 (stereo not given)
inactive: [1] 2.5% | [2] -1.9% | [3] -4.6%

CCOC(=O)c1cnc2ccc(C(=O)OC)cc2c1Nc1ccc2c(c1)OCCO2
inactive: [1] -0.5% | [2] 0.1% | [3] -1.2%

Cn1c(=O)[nH]c2nnc(-c3ccc(Cl)c(Cl)c3)nc2c1=O
inactive: [1] -0.1% | [2] 0.4% | [3] -4.1%

COc1ccc(C(=O)OCc2cc3cccc(C)c3[nH]c2=O)cc1
inactive: [1] 0.3% | [2] 0.7% | [3] -0.5%

CC1(C)CC(CNCCC(c2ccc(F)cc2)c2ccco2)CCO1 (stereo not given)
inactive: [1] 0.9% | [2] -1.4% | [3] 3.4%

O=C1Cc2ccccc2C(c2ccccc2)N1 (stereo not given)
inactive: [1] -0.1% | [2] -0.3% | [3] -3.1%

Cc1ccc2c(c1)c(=O)c1c3n2CCN(C(=O)CCl)C3CC1 (stereo not given)
inactive: [1] -11.4% | [2] -1.3% | [3] -32.4%

CN(C)CCC=C1c2ccccc2CCc2ccccc21
inactive: [1] 1.3% | [2] 0.2% | [3] 0.7%

CC(C)(C)OC(=O)N1CCCC1C(=O)NC(Cc1ccccc1)C(=O)O (stereo not drawn) (Boc-Pro-Phe-OH; configuration not given here)
inactive: [1] -2.1% | [2] -0.8% | [3] -0.3%

COc1ccc2[nH]cc(CCNC(=O)C3CCCNC3=O)c2c1 (stereo not given)
inactive: [1] -3.2% | [2] -1.5% | [3] -5.3%

Cc1cc(O)c(C(=O)Cc2csc(C)n2)c(O)c1
inactive: [1] -5.7% | [2] -2.4% | [3] 0.7%

CNCCCC12CCC(c3ccccc31)c1ccccc12
inactive: [1] -2% | [2] -2.1% | [3] -5%

c1ccc(SSc2ccccc2)cc1
inactive: [1] 0.3% | [2] -1.5% | [3] -8.9%

COc1ccc2cc(C3(C)NC(=O)NC3=O)ccc2c1 (stereo not given)
inactive: [1] -0.4% | [2] -0.4% | [3] 0.8%

CCN(CC)CCOC(=O)C(c1ccccc1)c1ccccc1
inactive: [1] 1.8% | [2] -1.6% | [3] -3.7%

O=C(NC1CCCCC1)c1cc2nc(-c3ccco3)cc(C(F)(F)F)n2n1
inactive: [1] 2.6% | [2] 1.2% | [3] 0.5%

CC(=O)N(CCC(Cc1ccccc1)c1ccc2c(c1)OCO2)Cc1ccc(Cl)cc1 (stereo not given)
inactive: [1] 3.5% | [2] 0.1% | [3] -1%

CCOc1ccc(CCn2c(-c3ccco3)nc3ccccc3c2=O)cc1OCC
inactive: [1] 3.5% | [2] -0.4% | [3] 11.4%
